# This is a sample that favours compounds with a hit; in the whole collection about 10% have one here.
# ALDH1A1 inh – qHTS Assay for Inhibitors of Aldehyde Dehydrogenase 1 (ALDH1A1); Purified ALDH1A1, NADH fluorescence, propionaldehyde substrate; Potency, µM (top dose mostly 75.3 µM), actives largely listed as inhibitors; hit rate 7.3% among 220,000; AID 1030, 2008
# Target sequence (P00352 whole entry, looked up): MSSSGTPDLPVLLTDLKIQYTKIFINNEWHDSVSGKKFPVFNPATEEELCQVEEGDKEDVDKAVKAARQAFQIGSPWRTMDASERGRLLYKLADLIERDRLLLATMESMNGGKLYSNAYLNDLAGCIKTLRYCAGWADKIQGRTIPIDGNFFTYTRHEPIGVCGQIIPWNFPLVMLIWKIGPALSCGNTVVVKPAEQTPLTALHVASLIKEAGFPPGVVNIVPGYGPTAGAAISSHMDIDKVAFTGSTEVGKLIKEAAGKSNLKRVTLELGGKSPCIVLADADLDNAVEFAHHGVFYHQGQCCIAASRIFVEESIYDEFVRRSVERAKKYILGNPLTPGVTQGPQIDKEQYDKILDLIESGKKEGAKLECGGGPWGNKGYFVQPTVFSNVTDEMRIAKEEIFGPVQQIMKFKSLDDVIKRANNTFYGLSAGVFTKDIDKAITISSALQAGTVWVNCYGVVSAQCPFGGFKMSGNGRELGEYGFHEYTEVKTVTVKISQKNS
# PNC inhibitor – High Content Assay for Compounds that inhibit the Assembly of the Perinucleolar Compartment; PC3M PTB-GFP, PNC prevalence imaging, 16 h; hits give low values; activity change (PNC), negative = inhibition, % at 10 µM; hit rate 3.1% among 140,000; AID 2417, 2010;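 active = readout at or below -70, meaning at least 70% loss of cells showing the perinucleolar compartment, a nuclear body marking cancer cells; inconclusive = readout between -30 and a set limit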
#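 Compounds are pinned in duplicate onto adhered PC3M cells stably expressing GFP-tagged PTB and incubated 16 h at 37 C. Cells are then fixed, nuclei stained with Hoechst, and PNC-positive cells counted.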
# LMNA splice mod – qHTS Assay for Modulators of Lamin A Splicing; AID 1487, 2009; HeLa LMNA splicing GFP/RFP minigene ratio, 48 h; hit rate 0.01% among 200,000; Potency, µM (doses to about 46.1 µM), actives largely listed as inhibitors; active = well fitted inhibition curve with a large enough effect in the signal ratio, with a control signal flat, not every such curve was filed as active; inconclusive = small, poorly fitted or top-dose-only effect, or effect the other way, or a change in a side signal; the % refers to the signal ratio
#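 Read-out is the ratio of GFP to DsRed2 object intensity, acquired by 488 nm laser-scanning cytometry on HeLa lamin A-EGFP minigene reporter cells. Compound incubation 48 hrs at 37 °C in Opti-MEM with 2% FBS; DMSO 0.5% final.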
# HPGD inh – qHTS Assay for Inhibitors of HPGD (15-Hydroxyprostaglandin Dehydrogenase); 15-hydroxyprostaglandin dehydrogenase [NAD(+)] (Homo sapiens), P15428; purified HPGD, NADH fluorescence kinetic, PGE2 substrate; Potency, µM, usual class: inhibitors; hit rate 4.3% among 150,000
#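 NADH formation kinetics: reaction with 30 uM PGE2 and 1 mM NAD+ (final), 20 nM enzyme, Tris-HCl pH 8 with Tween 20, after 15 min compound preincubation at room temperature. Fluorescence change, last versus first of five reads.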
# Luc counter – Counterscreen for Luciferase (Kinase-Glo TM) Inhibition; Luciferin 4-monooxygenase (Photuris pensylvanica), Q27757; Kinase-Glo luciferase, ATP luminescence, 8 min; Potency, µM (doses to about 38.3 µM), hits mostly inhibitors; hit rate 0.28% among 200,000; active = well fitted inhibition curve with a large enough effect; inconclusive = small, poorly fitted or top-dose-only effect; also: nearly all actives have a fitted effect of over 60% in size
#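 Substrate mix (final 50 mM imidazole pH 7.2, 50 mM KCl, 7 mM MgCl2, 10 uM ATP, 0.01% Tween 20, 0.05% BSA) plus pin-tool compound, then Kinase-Glo detection mix; 8 min ambient, luminescence read.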
# Hits are given with their value; – = inactive; ? = inconclusive; · = no result shown; [ ] = remark or other dose. Unless noted, calls follow the shape of the dose curve; as a rule, active = well fitted inhibition curve with a large enough effect (not every such curve was filed as active); inconclusive = small, poorly fitted or top-dose-only effect, or another doubt; inactive = no such curve, though single readings can be large or run the other way.
SMILES,ALDH1A1 inh,PNC inhibitor,LMNA splice mod,HPGD inh,Luc counter
CC(=O)n1cc(-c2ccncc2)c2ccccc21,–,–,–,–,–
CCN(CC)CCCNC(=O)c1ccc(N2CCCCC2)c(NS(=O)(=O)c2ccc(C)cc2)c1,14µM,·,·,·,–
Cn1nnc2c(N3CCN(c4ccc(F)cc4)CC3)ncnc21,·,·,–,·,·
O=C1CC(Nc2ccccc2)C(=O)N1c1ccc(N2CCOCC2)cc1 (stereo not drawn),?,-104.4,–,–,–
CCc1ccccc1NC(=O)N1CCN(c2nnc(C)c3c(C)n(-c4ccccc4)nc23)CC1,·,·,–,·,·
CCOc1ccc(OCCCCN2CCCC2)cc1,?,–,–,–,–
COc1ccccc1CNC(=O)CN1C(=O)CSc2ccc(S(=O)(=O)N3CCCCC3)cc21,·,·,–,·,·
C=C(C)C(=O)OCCCCCC,–,·,·,–,·
Cc1oc(-c2ccccc2Cl)nc1Cn1c(SCc2cccc(F)c2)nc2cccnc21,·,·,–,·,·
O=C(O)[C@@H]1CCCN1Cc1c[nH]c2ccccc12,–[13.5 µM],·,·,–,–[7.66 µM]
COC(=O)c1ccc2c(=O)n(CCCN3CCCC3=O)c(=S)[nH]c2c1,?,?,–,?,–
Cc1cccc(N(CC(=O)N2CCCC2)S(=O)(=O)c2ccccc2)c1C,–,–,–,–,–
CS(=O)(=O)N1CCN(c2ccccc2NC(=O)CSc2nnc(-c3ccco3)o2)CC1,13µM,–,–,–,–
COCc1cc(C)nc(SCC(=O)Nc2ccccc2C)c1C#N,–,–,–,–,–
COC(=O)c1cc(OC)c(OC)cc1NC(=O)c1c(-c2ccccc2Cl)noc1C,28µM,–,–,–,–
CCCCCCCCCCCCC/C=C/[C@@H](O)[C@H](CO)NC(=O)CCCCCCCCCCCCCCC,–,·,·,–,–
COc1ccc(OC)c(/C=C/C(=O)N2CCCc3ccccc32)c1,?,·,·,·,–
Cc1ccc2c(n1)sc1c(-c3ccc(Br)cc3)c(C#N)c(N)nc12,?,–,–,?,–
Cn1c(SCc2cccc(F)c2)nc2c([nH]c3ccccc32)c1=O,·,·,–,·,·
O=C(CN1C(=O)C2CC=CCC2C1=O)NCc1cccs1 (stereo not drawn),28µM,·,–,·,–
CN=c1scc(-c2ccccc2F)n1/N=C/c1ccc[nH]1,–,·,–,·,11µM
CC(=O)NC(Cc1c[nH]c2ccccc12)C(=O)OCC(=O)Nc1cc(C)on1 (stereo not drawn),–,-92.2,–,–,–
CCOC(=O)/C(C#N)=C/c1cc2ccccc2nc1N1CCOCC1,25µM,–,–,–,–
O=C(CCN1C(=O)C2CCCCC2C1=O)Nc1nc(-c2ccccc2)cs1 (stereo not drawn),–,·,·,·,·
CCN1CCCC1CNC(=O)c1csc2c1CCCC2 (stereo not drawn),–,-85,–,–,–
SMILES,ALDH1A1 inh,PNC inhibitor,LMNA splice mod,HPGD inh,Luc counter
CCN(CC)S(=O)(=O)c1ccc2oc(C(=O)N3CCc4ccccc4C3)c(C)c2c1,?,?,?,28µM,–
O=S(=O)(NCCc1csc2nc(-c3ccc(F)cc3)nn12)c1ccc2c(c1)OCCO2,·,·,–,·,·
CCOC(=O)CSc1nc2c(sc3ccccc32)c(=O)n1Cc1ccc(OC)cc1,·,·,–,·,·
CCN(CC)CCCCC1CCN(CC(=O)N2c3ccccc3C(=O)Nc3cccnc32)CC1,–,·,·,–,–
CC(C)Cc1cc(C(=O)Nc2sc3c(c2C#N)CCCC3)no1,18µM,–,?,28µM,–
Cn1c(=O)c([N+](=O)[O-])c(NCC(O)c2ccccc2)c2ccccc21 (stereo not drawn),?,–,–,25.1µM,–
CC1=NN(C(=O)c2ccc(Cn3cc(Br)c([N+](=O)[O-])n3)o2)C(O)(C(F)(F)F)C1 (stereo not drawn),–,-113.8,?,–,–
Cc1cccc(Cn2cnc3c(oc4ccccc43)c2=O)c1,·,·,–,·,·
O=C(OCc1ccc2c(c1)OCO2)c1ccc(S(=O)(=O)N2CCCC2)cc1,?,–,–,–,–
CC1(C)CC(=O)C=C(NCc2ccccc2)C1,–,?,–,–,–
O=C(CN1CCN(c2ccc(O)cc2)CC1)Nc1ccc2c(c1)OCCO2,9.5µM,·,·,·,–
O=C(CCc1nc2ccccc2s1)c1ccccc1,–,–,–,?,–
COc1ccc(O[C@H]2C=C[C@@H](c3ccccc3)O[C@H]2COC(=O)CC/C(C)=N\OC[C@@H](C)[C@H](OCc2ccccc2)C(C)C)cc1,–[13.5 µM],·,·,·,·
COc1ccccc1N(C)S(=O)(=O)c1ccc(C(=O)OCC(N)=O)cc1,–,·,?,·,–
CC1(C)CC[C@]2(C(=O)O)C(O)C[C@@]3(C)C(=CCC4[C@@]5(C)CCC(O)C(C)(C)C5CC[C@@]43C)C2C1 (stereo partly drawn),–,·,?,–,–
O=C(Nc1ccc2c(c1)OCO2)C1CCCN1C(=O)Nc1ccccc1F (stereo not drawn),?,-84.4,–,–,–
CC(C)OC(=O)C1C(=O)CC(C)(O)C(C(=O)OC(C)C)C1c1ccc(F)cc1 (stereo not drawn),–,–,–,–,–
S=C(Nc1ccc2c(c1)OCCO2)Nc1ccc2c(c1)OCO2,22.4µM,·,·,·,–
C[C@]12C=CC(=O)C=C1CCC1C2C(=O)C[C@]2(C)C1CC[C@]2(O)C(=O)CO (stereo partly drawn),–,·,·,–,–
Cc1nnc(N/N=C/c2ccc(-c3ccccc3F)o2)n1N,–,·,·,·,·
Cc1csc(NC(=O)c2cc3c(s2)CCCCC3)n1,?,?,?,25µM,?
N#Cc1cc(S(=O)(=O)c2ccccc2)c(N)[nH]c1=O,?,-112.9,?,?,–
N#Cc1ccc(NC(=S)NC(=O)CCc2ccc(S(=O)(=O)N3CCOCC3)cc2)cc1,15.8µM,·,·,·,–
CCC(Sc1nnc(-c2ccc(OC)c(OC)c2)c(-c2ccc(OC)c(OC)c2)n1)C(=O)NC1CCCC1 (stereo not drawn),·,·,–,·,·
CCOC(=O)c1c(NC(=S)NC)sc2c1CC(C)(C)SC2,25µM,?,?,?,–
SMILES,ALDH1A1 inh,PNC inhibitor,LMNA splice mod,HPGD inh,Luc counter
COC(=O)c1sc2cccc(F)c2c1S(=O)(=O)NCc1ccccc1Cl,·,·,–,·,·
CCOC(=O)c1c(NC(=O)C(Sc2ccccc2)c2ccccc2)sc(C(N)=O)c1C (stereo not drawn),14µM,–,–,28µM,–
CCN(CC)c1ccc2c(c1)oc(=O)c1c(Cl)cc(=O)oc12,2.2µM,–,?,5.6µM,–
CC(C)(C)OC(=O)N1CCC(c2c(C(=O)NCCc3ccccc3)cnn2-c2ccc(F)cc2)CC1,·,·,–,·,·
CCOc1ccccc1N(CC)C(=O)Cn1ncc2c([nH]c3ccccc32)c1=O,·,·,–,·,·
COc1ccc(-c2nn3c(=O)cc(CN4CCN(C(=O)Nc5ccc(C)c(Cl)c5)CC4)nc3s2)cc1,·,·,–,·,·
CC(C)CCNC(=O)COc1ccc2c(c1)C(=O)CC(C)(C)O2,?,–,–,?,–
FC(F)(F)c1ccccc1-c1nccc(NCc2ccccc2)n1,–,·,–,–,–
C[C@@]12CC[C@@H]3c4ccc(O)cc4C[C@H](CCCCCCCCCS(=O)CCCC(F)(F)C(F)(F)F)[C@H]3[C@@H]1CC[C@@H]2O (stereo partly drawn),–,·,·,–,–
Nc1ccc(N)c(Cl)c1,22.4µM,·,·,?,·

# Compound activity deposited in PubChem BioAssay by National Center for Advancing Translational Sciences (NCATS).
